Results published in PubChem BioAssay (NCATS).
Results filed as inconclusive are left out. Calls of active or inactive are those of the source. Calls follow the shape of the dose curve; as a rule, active = well fitted cell-killing curve with a large enough effect; inconclusive = small, poorly fitted or top-dose-only effect; inactive = flat fitted curve, though single readings scatter.

Experiments:
[1] = Cell Viability - LYMP2-011 (AID 969); also: nearly all actives have a fitted effect of over 60% in size
Outline: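 In this qHTS cytotoxicity format, compounds are tested across concentrations on human lymphoblastoid cells in complete medium for 24 hours at 37 C. Viability is taken as cellular ATP measured by luciferase luminescence.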

[2] = Cell Viability - LYMP2-019 (AID 973); also: nearly all actives have a fitted effect of over 55% in size
Outline: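 Cytotoxicity is scored as a concentration-dependent drop in cellular ATP after cells (2500/well) receive compound for 24 hr at 37 C. Tetraoctylammonium bromide serves as positive control.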

[3] = Cell Viability - LYMP2-021 (AID 974);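 also: compound exposure lasts 24 hours at 37 °C; nearly all actives have a fitted effect of over 55% in size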
Outline: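 Loss of cellular ATP, measured with a luciferase-based CellTiter-Glo readout, serves as the toxicity signal in human lymphoblastoid cells treated for 24 hours at 37 C. Potency is reported as AC50 from a standard Hill model.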

[4] = Cell Viability - LYMP2-023 (AID 975); also: series mostly up to about 92 µM; nearly all actives have a fitted effect of over 55% in size
Outline: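 Steps: seed 2500 human lymphoblastoid cells per well, incubate 5 hr at 37 C, add compound for 24 hr at 37 C, add CellTiter-Glo, hold 30 min at room temperature, read luminescence. AC50 derived by Hill modelling.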

[5] = Cell Viability - LYMP2-025 (AID 976); also: series mostly up to about 92 µM
Outline: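 Acute cytotoxicity is scored as a concentration-dependent fall in intracellular ATP, measured by luciferase luminescence, in human lymphoblastoid LYMP2-025 cells exposed to compound for 24 hours at 37 C. AC50 values come from standard Hill fits.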

[6] = Cell Viability - LYMP2-002 (AID 977);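 also: series mostly up to about 92 µM; compound exposure lasted 24 h at 37 °C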
Outline: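 Human lymphoblastoid cells (2500/well) in complete medium were preincubated 5 hr at 37 C, then exposed to compounds for 24 hr at 37 C. Intracellular ATP was read by CellTiter-Glo luminescence; AC50 came from Hill-equation concentration-response fits.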

[7] = Cell Viability - LYMP2-015 (AID 971); also: nearly all actives have a fitted effect of over 55% in size
Outline: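 Cells are seeded at 2500 per well and incubated 5 hr at 37 C. Compounds are added across a concentration series for 24 hr at 37 C. CellTiter-Glo is added, and luminescence is read after 30 min at room temperature.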

[8] = Cell Viability - LYMP2-017 (AID 972)
Outline: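 Cytotoxicity is scored as a concentration-dependent drop in cellular ATP in a human lymphoblastoid line after 24 hr treatment at 37 C. Values are AC50s from Hill-equation modelling.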

[9] = Cell Viability - LYMP2-006 (AID 978); also: series mostly up to about 92 µM; nearly all actives have a fitted effect of over 60% in size
Outline: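 Cells are seeded at 2500 per well and rested 5 hr at 37 C. Compounds are added across a concentration series for 24 hr at 37 C, after which ATP is quantified by luciferase luminescence.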

[10] = Cell Viability - LYMP2-007 (AID 979);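 also: cells exposed to compound for 24 h before reading; nearly all actives have a fitted effect of over 60% in size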
Outline: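 Cells are seeded at 2500 per well and rested 5 hr. Compounds are then added over a concentration series for 24 hr at 37 C. CellTiter-Glo is added for 30 min at room temperature before luminescence reading.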

Measured: outcome

O=c1[nH]cc(F)c(=O)[nH]1
inactive: [1] | [2] | [3] | [4] | [5] | [6]

NS(=O)(=O)c1cc2c(cc1Cl)NCNS2(=O)=O
inactive: all assays above

COc1ccc(CCN(C)CCCC(C#N)(c2ccc(OC)c(OC)c2)C(C)C)cc1OC (configuration not stated)
inactive: [5]

Cn1c(=O)c2[nH]cnc2n(C)c1=O
not listed: [5]
inactive: all other assays above

Clc1ccc(C(c2ccccc2Cl)C(Cl)Cl)cc1 (configuration not stated)
inactive: all assays above

Nc1ccn([C@H]2CC[C@@H](CO)O2)c(=O)n1
inactive: all assays above

COc1ccc2[nH]cc(CCNC(C)=O)c2c1
inactive: all assays above

CC(C)C(=O)Nc1ccc([N+](=O)[O-])c(C(F)(F)F)c1
not listed: [2]
inactive: all other assays above

CCC1(c2ccccc2)C(=O)NCNC1=O
inactive: all assays above

O=c1c(-c2ccc(O)cc2)coc2cc(O)cc(O)c12
inactive: all assays above

COc1ccc2c(c1)c(CC(=O)O)c(C)n2C(=O)c1ccc(Cl)cc1
inactive: all assays above

Cc1cn([C@H]2C=C[C@@H](CO)O2)c(=O)[nH]c1=O
inactive: all assays above

Cc1ccc(-c2cc(C(F)(F)F)nn2-c2ccc(S(N)(=O)=O)cc2)cc1
inactive: all assays above

N[C@@H](Cc1c[nH]c2ccc(O)cc12)C(=O)O
inactive: all assays above

Cn1c(=O)c2c(ncn2C)n(C)c1=O
inactive: all assays above

Cc1cn([C@H]2C[C@H](N=[N+]=[N-])[C@@H](CO)O2)c(=O)[nH]c1=O
inactive: all assays above

COc1cc2c(c(OC)c1OC)-c1ccc(OC)c(=O)cc1[C@@H](NC(C)=O)CC2
inactive: [4] | [5]

NCCS(=O)(=O)O
inactive: all assays above

CC(C)NCC(O)c1ccc(O)c(O)c1 (configuration not stated)
inactive: all assays above

Nc1c2c(nc3ccccc13)CCCC2
inactive: all assays above
